Bioassay records: PubChem, National Center for Advancing Translational Sciences (NCATS)
The list is not random: actives were taken first. Their share in the collection is about 4.7%.
D1 ag – activates the human D1 dopamine receptor; P21728; HEK293 T-REx D1 cells, calcium flux, agonist mode; actives 1% (n = 360,000); AID 504660; activation, % at 2 µM; further: 0% is about no effect
Target sequence (P21728 whole entry, looked up): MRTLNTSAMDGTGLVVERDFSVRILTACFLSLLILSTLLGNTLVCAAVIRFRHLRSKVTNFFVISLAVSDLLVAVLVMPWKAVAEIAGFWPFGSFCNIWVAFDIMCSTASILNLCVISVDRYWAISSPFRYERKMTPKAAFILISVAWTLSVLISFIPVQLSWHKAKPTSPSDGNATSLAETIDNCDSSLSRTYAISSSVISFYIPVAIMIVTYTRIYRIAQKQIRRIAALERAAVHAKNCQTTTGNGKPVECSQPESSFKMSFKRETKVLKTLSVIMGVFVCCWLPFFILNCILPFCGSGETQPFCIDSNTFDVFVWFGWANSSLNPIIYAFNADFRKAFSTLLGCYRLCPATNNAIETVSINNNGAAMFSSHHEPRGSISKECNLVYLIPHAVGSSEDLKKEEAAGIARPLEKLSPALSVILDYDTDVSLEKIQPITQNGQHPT
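Inducible HEK293 T-REx D1 cells, force-coupled to calcium signalling, were plated at 4000 cells/well with tetracycline and held overnight at 30 C. After no-wash calcium dye loading, compound-evoked calcium rise over 180 s flagged agonists.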
TRHR enhancer – allosterically enhances the human TRH receptor | P34981 | TRHR cells, fluo-8 calcium fluorescence, EC20 TRH enhancement | enhancement, % at 2 µM | actives 0.66% (n = 360,000) | AID 493056; in the data active means enhancement above about 30%; further: 0% is about no effect
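Enhancer read-out: after compound pinning and an initial kinetic agonist-mode read, an EC20 of TRH (10 nM final) was injected and fluo-8 calcium signal (Ex 480/Em 530) followed at 1 s/cycle for 100 cycles in TRHR-expressing cells.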
D1 PAM – potentiators of human D1 dopamine receptor | HEK293 TREx D1 cells, calcium flux, dopamine EC20 potentiation | potentiation, % at 10 µM | P21728 | actives 0.036% (n = 360,000) | AID 504651; in the data active means potentiation above about 30%; further: 0% is about no effect
D1 antag – human D1 dopamine receptor antagonism | P21728 | HEK293 TREx D1 cells, calcium flux, dopamine EC80; active compounds read low | activity change, negative = inhibition, % at 10 µM | actives 3.2% (n = 360,000); in the data active means activity change below about -30%; further: on the % scale 0 is the no-effect control and ±100 the full control effect
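Using tetracycline-induced force-coupled D1 Hek293 cells and a calcium dye, signals were followed for 180 s after compound, then for 180 s after EC80 dopamine, to detect inhibitors.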
TRHR agonist – activates the human TRH receptor; TRHR cells, calcium flux fluo-8, FDSS agonist mode; activation, % at 2 µM; actives 0.18% (n = 360,000); AID 493084; further: 0% is about no effect
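Steps: seed TRHR cells overnight; add fluo-8 no-wash Ca dye, RT 30 min–1.5 h; record 10 s baseline; pin-transfer compounds; monitor fluorescence 1 cycle/s for the agonist window. Calcium increases flag candidate agonists.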
* hit, by the source's call. Unless noted, no stated cut-off is given here; in the data, active means activation above about 30%; inactive means the rest.

SMILES	D1 ag	TRHR enhancer	D1 PAM	D1 antag	TRHR agonist
COc1ccc(S(=O)(=O)N2CCN(Cc3cccc(Cl)c3)CC2)cc1	1	-1	-2	-39*	0
Cc1ccc2oc(=O)c3cc(C(=O)Nc4ccc(F)cc4F)sc3c2c1	0	3	2	3	0
COc1ccc(C(=O)Nc2ccc(S(=O)(=O)Nc3cc(C)nc(C)n3)cc2)cc1OC	4	8	-4	-6	1
CCn1cc(C(=O)O)c(=O)c2cc(F)c(N3CCN(C)CC3)cc21	1	10	-4	-6	0
O=C(NCc1ccccc1Cl)c1ccc(CS(=O)Cc2ccc(Cl)cc2)o1 (centres undefined)	3	-7	6	-46*	0
Cc1sc2nc(SCC(=O)N3CCCC3)[nH]c(=O)c2c1C	-2	0	18	-34*	0
CCN(CC)C(=O)CS(=O)(=O)CC(=O)Nc1cc(OCCOC)c(Cl)cc1Cl	1	-1	1	-55*	-1
Cc1ccc(C(=O)NC(C)C2CCCO2)o1 (centres undefined)	8	0	-10	-11	0
Cc1cccc(C)c1NC(=O)COC(=O)CNC(=O)C1CCCCC1	0	6	-7	-31*	0
Cc1ccc(CNC(=O)Cn2c(=O)ccc3cc(S(=O)(=O)N4CCC(C)CC4)ccc32)cc1	1	-3	0	-12	0
CCOC(=O)CCC(NC(=O)CCC(=O)NC(CCC(=O)OCC)C(=O)OCC)C(=O)OCC (centres undefined)	0	31*	6	0	1
N=c1sccn1CC(=O)Nc1cc(S(=O)(=O)N2CCCCC2)ccc1Cl	4	4	-3	-30	0
Cc1noc(C)c1CN(C(=S)NC(C)C)c1ccccc1	3	6	-5	-32*	0
Cc1ccc(-c2nc(CS(=O)(=O)CC(=O)N3CCN(C)CC3)c(C)o2)cc1	0	7	-3	-12	-1
COc1ccc(C)cc1NC(=O)COC(=O)c1ccc(OCc2ccc(Cl)cc2Cl)c(OC)c1	1	-10	-3	-50*	0
CCc1cccc(NC(=O)Cn2cc(C=O)c3ccccc32)c1	14	-4	-4	-30*	1
O=C(CN1C(=O)c2ccccc2C1=O)N1CCN(c2ccccn2)CC1	1	-4	0	-30*	0
COc1cccc(-n2c(SCC(=O)NCC3CCCO3)nc3c([nH]c4ccccc43)c2=O)c1 (centres undefined)	-1	-4	-4	2	0
CCc1ccc(S(=O)(=O)c2c[nH]c3cc(OC)c(OC)cc3c2=O)cc1	-1	5	-4	-43*	0
O=C(Nc1ccnn1C1CCN(Cc2ccccn2)CC1)c1cccc(F)c1	2	-4	-18	-38*	0
CC(=O)NC(=O)c1nnn(Cc2ccccc2)c1NC(C)=O	1	34*	-12	13	0
N#Cc1ccc(CSCC(=O)O)cc1	1	14	-7	4	1
CCCCN1C2CCCC1CC(NC(=O)C1CCCCC1)C2 (centres undefined)	1	2	-3	-55*	0
Cn1nc(C(=O)NCc2cccc(Cl)c2)c2c1-c1ccccc1SC2	-1	-2	-1	2	0
CC1CCN(C(=O)Cn2cc(SCc3ccccc3)c3ccccc32)CC1	2	-15	0	5	0
SMILES	D1 ag	TRHR enhancer	D1 PAM	D1 antag	TRHR agonist
COc1ccc(CCNC(=O)c2nn(-c3ccc(C)cc3)c(=O)c3c2c2ccccc2n3C)cc1OC	19	-8	6	-16	0
CCCCCCc1cc2cc(-c3nnc(-c4ccccc4OC)o3)c(=O)oc2cc1O	303*	-14	-9	-9	148*
Cc1ccsc1CCNC(=O)C1CCC(=O)N(CCc2cccc(F)c2)C1 (centres undefined)	3	2	-3	-37*	0
O=c1c2ccccc2nnn1Cc1ccc(F)cc1	2	-11	1	11	0
COc1ccc(-c2nnc(SCc3ccccn3)n2C)cc1	0	1	-17	2	0
COc1ccc(CNC(=O)c2ccc(CN3C(=O)C(C)=C(c4ccc(C)cc4)S3(=O)=O)cc2)cc1	9	-5	-4	-3	1
